Source: PMC5540273 (PLoS ONE, 2017)

Columns and labels:
Conditions in all cases: concentration: 1 μM, replicates: in singlicate; n = 1
YANK3 = test system: T1, YANK3
T1 construct: gene STK32C

YES = test system: T2, YES
T2 construct: gene YES1

YSK1 = test system: T3, YSK1
T3 construct: gene STK25

YSK4 = test system: T4, YSK4
T4 construct: gene MAP3K19

ZAK = test system: ZAK
ZAP70 = test system: ZAP70
p38-alpha = test system: T5, p38-alpha
T5 construct: gene MAPK14

p38-beta = test system: T6, p38-beta
T6 construct: gene MAPK11

p38-delta = test system: p38-delta
p38-gamma = test system: T7, p38-gamma
T7 construct: gene MAPK12
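Note: KINOMEscan kinase panel screen.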

Row | Structure (SMILES) | %Inh (YANK3) [%] | %Inh (YES) [%] | %Inh (YSK1) [%] | %Inh (YSK4) [%] | %Inh (ZAK) [%] | %Inh (ZAP70) [%] | %Inh (p38-alpha) [%] | %Inh (p38-beta) [%] | %Inh (p38-delta) [%] | %Inh (p38-gamma) [%]
1 | CN(C(=O)c1ccc(-c2cc(-c3c[nH]nc3-c3ccccn3)ccn2)cc1)C1CCOCC1 [GW810083] | 0 | 0 | 0 | 0 | 18 | 13 | 10 | 3 | 5 | 0
2 | Cc1nnc(-c2ccc3occ(-c4ccc(C(C)O)cc4)c3c2)o1 (centres unmarked) | 0 | 3 | 0 | 19 | 46 | 1 | 10 | 13 | 0 | 1
3 | CCn1cnc2c(N)ncnc21 [GW345098] | 0 | 21 | 0 | 5 | 12 | 3 | 5 | 4 | 0 | 49
4 | Cc1cn2c(=O)cc(N3CCOCC3)nc2n1Cc1cccc(Cl)c1Cl [GSK2334006] | 34 | 21 | 0 | 75 | 6 | 6 | 46 | 16 | 22 | 0
5 | COc1cc(Nc2nccc(N3CCC(NC(=O)c4cccc(NC(C)=O)c4)C3)n2)cc(OC)c1OC (centres unmarked) [GSK1379754] | 0 | 18 | 3 | 19 | 0 | 0 | 0 | 0 | 0 | 0
6 | c1ccc(-c2cc(-c3c[nH]nc3-c3ccccn3)ccn2)cc1 [GW576604] | 0 | 0 | 0 | 13 | 16 | 0 | 47 | 0 | 40 | 0
7 | CC(C)(C)n1cnc2c(N)ncnc21 [SKF-97359] | 0 | 27 | 0 | 0 | 0 | 21 | 0 | 0 | 0 | 2
8 | CC(=O)Nc1ccc(COc2ccc(Nc3ccnc4cc(-c5ccccn5)ccc34)cc2)cc1.Cl [GW440148] | 0 | 23 | 18 | 18 | 73 | 0 | 28 | 0 | 40 | 0
9 | O=C(NOCC1CC1)c1ccc(F)c(F)c1Nc1ccc(I)cc1Cl | 0 | 0 | 0 | 0 | 0 | 0 | 0 | 19 | 0 | 0
10 | CNc1ncnc2[nH]ncc12 [SKF-18355] | 0 | 0 | 0 | 46 | 0 | 24 | 6 | 8 | 0 | 0
11 | C[C@@H](Oc1cc(-n2cnc3ccc(NC(=O)NC(C)(C)C)cc32)sc1C(N)=O)c1ccccc1Cl [GSK346294] | 12 | 3 | 0 | 3 | 0 | 6 | 32 | 0 | 30 | 2
12 | O=C1Cc2cc(Nc3nc(NCc4cccc(S(=O)(=O)C(F)(F)F)c4)ncc3C(F)(F)F)ccc2N1 | 0 | 8 | 10 | 25 | 1 | 9 | 22 | 0 | 15 | 0
13 | COc1ccc(Nc2nccc(N3CCC(NC(=O)Nc4cc(C)ccc4C)C3)n2)cc1 (centres unmarked) [GSK1379741] | 8 | 13 | 0 | 19 | 5 | 0 | 0 | 0 | 47 | 0
14 | NS(=O)(=O)c1cccc(-c2ccc3nccc(-c4cccc(S(N)(=O)=O)c4)c3c2)c1 [GW867253] | 0 | 0 | 0 | 26 | 2 | 12 | 1 | 3 | 0 | 0
15 | O=C(NCCNc1ccnc(Nc2ccc(F)cc2)n1)c1cc2ccccc2s1 [GSK1379874] | 8 | 3 | 0 | 35 | 100 | 6 | 20 | 0 | 40 | 0
16 | O=C1NC(=O)C(N2CCc3ccccc32)=C1c1cccc(Cl)c1 [SB-408010] | 17 | 0 | 0 | 0 | 14 | 29 | 7 | 7 | 15 | 0
17 | COc1ccc(Nc2nccc(N3CCC(NC(=O)Nc4cccc(C(C)=O)c4)C3)n2)cc1 (centres unmarked) [GSK1379731] | 0 | 0 | 0 | 7 | 0 | 0 | 0 | 0 | 42 | 0
